Bioassay records deposited in PubChem BioAssay by Sanford-Burnham Center for Chemical Genomics.
TWEAK Fn14 block = inhibitors of TWEAK-Fn14 signaling, primary screen, luciferase reporter cells, uHTS. AID 1159606, 2016. inhibition, % at 10 µM. hit rate 2% among 360,000. TWEAK-stimulated Fn14 reporter cells, luciferase luminescence, 8 h; in the data active means inhibition above about 50%
TROY signal inh = inhibitors of TROY-driven NF-kB signaling, primary screen, Q293 LMP1-TROYcd cells, NF-kB luciferase, uHTS | hit rate 0.98% among 360,000 | inhibition, % at 10 µM | AID 1347056, 2019 | Q293 LMP1-TROYcd NF-kB luciferase reporter, 4 h;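 active means compounds whose plate-normalised and pattern-corrected inhibition of the luciferase reporter signal at the single screening dose is 50% or more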
KKLEB cytotox = cytotoxicity in KKLEB CF airway cells, primary screen, cytotoxicity control for CF NF-kB inhibitor project, cell-based, uHTS, fluorescence assay plates; hit rate 0.36% among 360,000; KKLEB CF airway cells viability, ATPlite luminescence, overnight; active compounds read low; cells stimulated with P. aeruginosa culture filtrate; activity change (cytotoxicity), % at 5 µM;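 active means corrected activity change at or below -50% at 5 µM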
Peg3 promoter = Peg3 promoter-driven luciferase inhibitors, primary screen, cell-based, HeLa, luciferase luminescence | HeLa PEG-Prom luciferase reporter, overnight | inhibition, % at 20 µM | hit rate 1.7% among 360,000 | AID 588405, 2011;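 active means inhibition of at least 50% at 20 µM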
HIF-2a inh = HIF-2a reporter inhibitors, primary screen, luminescence, 786-0 RCC cells; 786-0 RCC cells HIF-2a reporter, luciferase luminescence, overnight; inhibition, % at 18.8 µM; hit rate 0.72% among 360,000;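 active means inhibition of the luminescence signal of 40% or more relative to plate controls, in a single-dose primary screen at 18.75 µM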
CF NFkB block = inhibitors of PAF-induced NF-kB signaling, primary screen, cell-based, GFP fluorescence, uHTS | KKLEB NF-kB-GFP reporter, GFP fluorescence overnight | inhibition, % at 5 µM | hit rate 0.86% among 360,000;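 active means at least 50% inhibition at 5 µM, scaled per plate between neutral and stimulator controls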;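 further: PAF is a Pseudomonas aeruginosa culture filtrate used as stimulus; plate controls were PAF-stimulated DMSO wells for no effect and unstimulated DMSO wells for full effect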
An asterisk follows results filed as active. Compounds with a hit are over-represented: about 4% of the library has one in this group of screens.

For OC(CNCCc1ccc(Cl)cc1)COc1cc(Cl)ccc1Cl (configuration not stated) the results were TWEAK Fn14 block -8.4, TROY signal inh -30.8, KKLEB cytotox -12.2, Peg3 promoter 103.9*, HIF-2a inh 2.7 and CF NFkB block 4.9.
For Cn1c(N)c(C(C[N+](=O)[O-])c2ccccc2Cl)c(=O)n(C)c1=O (configuration not stated) the results were TWEAK Fn14 block 99.2*, TROY signal inh 11.8, KKLEB cytotox 8.1, Peg3 promoter 8.1, HIF-2a inh 17.9 and CF NFkB block -5.3.
`CCC(C)Sc1cccc(-c2nc3ccc(C)cn3c2NCc2ccccc2)c1` (configuration not stated) gave TWEAK Fn14 block 15.6, TROY signal inh 7.8, KKLEB cytotox 3.1, Peg3 promoter 83.2*, HIF-2a inh -84.2 and CF NFkB block 9.9.
`O=C(O)CC/C(=C\c1ccc(N2CCOCC2)c([N+](=O)[O-])c1)c1nc2ccccc2s1` gave TWEAK Fn14 block -11.4, TROY signal inh 32.6, KKLEB cytotox -0.2, Peg3 promoter 3.0, HIF-2a inh -32.5 and CF NFkB block 11.5.
For CCOc1ccc2nc3cc(NCc4ccc(OC)cc4)ccc3c(N)c2c1 the results were TWEAK Fn14 block -13.6, TROY signal inh 9.5, KKLEB cytotox -5.0, Peg3 promoter 92.7*, HIF-2a inh 21.0 and CF NFkB block -22.1.
`CC(C)N(C(=O)N1CCN(c2ccnc3cc(Cl)ccc23)CC1)C(C)C` gave TWEAK Fn14 block 19.5, TROY signal inh 25.6, KKLEB cytotox -3.3, Peg3 promoter 54.3*, HIF-2a inh 19.8 and CF NFkB block 2.8.
CSc1nc(-c2ccccc2)cc(C)c1C#N was read as TWEAK Fn14 block -7.6, TROY signal inh -3.4, KKLEB cytotox -8.0, Peg3 promoter 8.6, HIF-2a inh 0.2 and CF NFkB block -11.0.
For CC(C)N(C(=O)[C@H]1C[C@H](CC(=O)NCCCN(C)C)C(=O)N2CCc3c([nH]c4ccc(Cl)cc34)[C@]12C)C(C)C the results were TWEAK Fn14 block 2.6, TROY signal inh -0.9, KKLEB cytotox -1.4, Peg3 promoter 40.2, HIF-2a inh -25.2 and CF NFkB block 28.4.
`CC[C@@H](C)[C@H](NC(=O)Cc1c(C)c2cc3c(C)c(C)oc3c(C)c2oc1=O)C(=O)O` gave TWEAK Fn14 block -1.2, TROY signal inh 7.5, KKLEB cytotox -0.5, Peg3 promoter 4.2, HIF-2a inh 8.3 and CF NFkB block 8.3.
C[n+]1ccccc1/C=C1\Sc2ccccc2N1CCO was read as TWEAK Fn14 block -6.0, TROY signal inh -12.2, KKLEB cytotox 9.5, Peg3 promoter 19.9, HIF-2a inh 5.8 and CF NFkB block -28.8.
For CC(C)(C)C1CCc2c(sc(NC(=O)C3CC=CCC3C(=O)O)c2C#N)C1 (configuration not stated) the results were TWEAK Fn14 block 27.1, TROY signal inh 55.9*, KKLEB cytotox 9.5, Peg3 promoter 3.4, HIF-2a inh -11.3 and CF NFkB block 24.2.
Screening COc1ccc(CCNC(=O)c2cc3cc(F)ccc3nc2C)cc1OC returned TWEAK Fn14 block 51.3*, TROY signal inh 14.7, KKLEB cytotox 1.5, Peg3 promoter 16.4, HIF-2a inh 10.0 and CF NFkB block 1.4.
CCC(CC)C(=O)Nc1ccc(Sc2ccc([N+](=O)[O-])cc2)cc1 was read as TWEAK Fn14 block 41.4, TROY signal inh 54.6*, KKLEB cytotox -15.9, Peg3 promoter 23.3, HIF-2a inh -35.3 and CF NFkB block -0.3.
Screening C=C(NC(=O)C(=C)NC(=O)c1csc(C2=NC3c4csc(n4)C4NC(=O)c5csc(n5)C(C(C)(O)C(C)O)NC(=O)C5CSC(=N5)/C(=C/C)NC(=O)C(C(C)O)NC(=O)c5csc(n5)C3(CC2)NC(=O)C(C)NC(=O)C(=C)NC(=O)C(=C)NC(=O)C(C(C)C)NC2C=Cc3c(C(C)O)cc(nc3C2O)C(=O)OC4C)n1)C(N)=O (configuration not stated) returned TWEAK Fn14 block 5.8, TROY signal inh -9.1, KKLEB cytotox -16.0, Peg3 promoter 81.2*, HIF-2a inh 63.6* and CF NFkB block -112.6.
COc1cccc(/C=C2\SC(=S)N(CCC(=O)NCCc3ccc(O)cc3)C2=O)c1 was read as TWEAK Fn14 block -5.3, TROY signal inh 5.2, KKLEB cytotox -8.8, Peg3 promoter 95.4*, HIF-2a inh 28.9 and CF NFkB block 13.1.
`CCOc1ccc(S(=O)(=O)Nc2ccc(C(=O)N(CC)CC(=O)NCc3cccs3)cc2)cc1` gave TWEAK Fn14 block 74.0*, TROY signal inh 0.8, KKLEB cytotox -3.4, Peg3 promoter 11.1, HIF-2a inh 13.8 and CF NFkB block -8.4.
For COc1cc2c(cc1OC)C(=O)C(c1ccc3c(c1)OCO3)CC2 (configuration not stated) the results were TWEAK Fn14 block -0.8, TROY signal inh -13.8, KKLEB cytotox 2.8, Peg3 promoter -14.6, HIF-2a inh -26.7 and CF NFkB block -33.3.
Screening O=C(Nc1ccc(S(=O)(=O)N2CCCCC2)cc1)C1CCN(C(=O)c2ccco2)CC1 returned TWEAK Fn14 block 9.4, TROY signal inh 25.6, KKLEB cytotox 4.9, Peg3 promoter 23.4, HIF-2a inh 16.2 and CF NFkB block 5.2.
`CSc1nccn1C(=O)c1ccccc1[N+](=O)[O-]` gave TWEAK Fn14 block 107.8*, TROY signal inh -9.3, KKLEB cytotox 7.1, Peg3 promoter 5.6, HIF-2a inh 13.2 and CF NFkB block -23.2.
`Cc1nc(-c2ccc(C(=O)Nc3ccc(F)cc3)cc2)cs1` gave TWEAK Fn14 block 35.9, TROY signal inh -35.6, KKLEB cytotox -5.3, Peg3 promoter -206.8, HIF-2a inh -223.2 and CF NFkB block 7.8.
Screening OC[C@@H]1[C@@H](c2ccc(F)cc2)C(c2cccc(Cl)c2)=NN1c1ccccc1 returned TWEAK Fn14 block 6.7, TROY signal inh 0.0, KKLEB cytotox -13.7, Peg3 promoter 31.7, HIF-2a inh 3.4 and CF NFkB block 33.0.
For CC(=O)Nc1ccc(NC(=O)c2c(C)nc3ccccn23)cc1 the results were TWEAK Fn14 block -9.4, TROY signal inh -6.1, KKLEB cytotox 0.3, Peg3 promoter -18.3, HIF-2a inh -16.5 and CF NFkB block -7.1.
CCCc1nc2oc3c(NCCN(C)C)ncnc3c2c2c1CCCC2 was read as TWEAK Fn14 block -57.0, TROY signal inh 4.2, KKLEB cytotox -23.5, Peg3 promoter 68.1*, HIF-2a inh 37.8 and CF NFkB block 16.2.
`COc1ccc(/C=C/C(=O)c2cc3cccc(OC)c3oc2=O)cc1` gave TWEAK Fn14 block -37.2, TROY signal inh -47.9, KKLEB cytotox -5.8, Peg3 promoter -1.2, HIF-2a inh 15.1 and CF NFkB block 15.7.
`C=CCNC(=S)N(CC=C)C1CCS(=O)(=O)C1` (configuration not stated) gave TWEAK Fn14 block -5.6, TROY signal inh -10.5, KKLEB cytotox 2.2, Peg3 promoter -2.8, HIF-2a inh 15.9 and CF NFkB block -4.3.
